Each structure is given as a SMILES string.

The subject of the test is Salmonella enterica serovar Typhimurium 14028s. In words: approximate change in surviving CFU after surface colonization relative to water-only control (log10 CFU/mL change); higher = more surviving bacteria (less inhibition of surface colonization). The conditions noted are these: not stated (Biolog proprietary concentration), surface: plastic 96-well plate, 20-24 h at 25 °C.

As to `CO[C@H]1O[C@H](CO)[C@@H](O)[C@H](O)[C@H]1O` [a-Methyl-D-Glucoside], the “approximate change in surviving CFU (log10)” value (“approximate change … (log10)” below) (Biolog plate: PM2, Biolog well: C6) amounted to 1.2.

With `NC(=O)CCC(=O)O` [Succinamic Acid], the “approximate change … (log10)” value (Biolog plate: PM2, Biolog well: F10) stood at 0.73.

`OC[C@H]1O[C@@H](n2cnc3c(O)nc(O)nc32)[C@H](O)[C@@H]1O` [Xanthosine]: the “approximate change … (log10)” value (Biolog plate: PM3, Biolog well: G2) was 0.751.

As for `Nc1ccn([C@@H]2O[C@H](CO)[C@@H](O)[C@H]2O)c(=O)n1` [Cytidine], the “approximate change … (log10)” value (Biolog plate: PM3, Biolog well: F4) stood at 0.386.

Take `O=P(O)(O)OC[C@H](O)CO` (racemic) [D,L-a-Glycerol-Phosphate]: under “Biolog plate: PM1, Biolog well: B7”, the “approximate change … (log10)” value stood at 1.31.

Turning to `O=C(CO)[C@@H](O)[C@H](O)[C@H](O)CO[C@H]1O[C@H](CO)[C@@H](O)[C@H](O)[C@H]1O` [Palatinose], the “approximate change … (log10)” value (Biolog plate: PM2, Biolog well: C12) is 0.751.

Regarding `C[C@H](N)C(=O)N[C@H](C(=O)O)[C@@H](C)O`, where the note is “Biolog plate: PM3, Biolog well: H7”, the “approximate change … (log10)” value is -0.0215.

For `NCC(=O)N[C@@H](CCC(=O)O)C(=O)O`, under “Biolog plate: PM3, Biolog well: H10”, the “approximate change … (log10)” value turned out to be 0.472.

As for `OC[C@H]1O[C@H](OC[C@H]2O[C@H](O[C@]3(CO)O[C@H](CO)[C@@H](O)[C@@H]3O)[C@H](O)[C@@H](O)[C@@H]2O)[C@H](O)[C@@H](O)[C@H]1O` [D-Raffinose], the “approximate change … (log10)” value (Biolog plate: PM2, Biolog well: D1) was 0.494.

Consider `C/C=C/C=C/C(=O)O` [Sorbic Acid], for which the “approximate change … (log10)” value (Biolog plate: PM2, Biolog well: F9) is -2.68.

Regarding `OC[C@H]1O[C@H](O[C@H]2[C@H](O)[C@@H](O)[C@H](O)O[C@@H]2CO)[C@H](O)[C@@H](O)[C@@H]1O` [Maltose], the “approximate change … (log10)” value (Biolog plate: PM1, Biolog well: C10) worked out at 1.57.

In the case of `O=C(O)CC(=O)O` [Malonic Acid], the “approximate change … (log10)” value (Biolog plate: PM2, Biolog well: F2) stood at 0.0859.

In the case of `O=C(O)CCC(=O)C(=O)O` [a-Keto-Glutaric Acid], the “approximate change … (log10)” value (Biolog plate: PM1, Biolog well: D6) turned out to be 1.19.

`CO[C@H]1O[C@H](CO)[C@H](O)[C@H](O)[C@H]1O` [a-Methyl-D-Galactoside]: the “approximate change … (log10)” value (Biolog plate: PM1, Biolog well: D8) stood at 1.72.

Turning to `O=C(O)CC(O)C(=O)O` (racemic) [D,L-Malic Acid], where the note is “Biolog plate: PM1, Biolog well: C3”, the “approximate change … (log10)” value stood at 1.05.

For the molecule `OC[C@H]1O[C@H](OC[C@H]2OC(O)[C@H](O)[C@@H](O)[C@@H]2O)[C@H](O)[C@@H](O)[C@H]1O` (stereo partly drawn) [D-Melibiose], the “approximate change … (log10)” value (Biolog plate: PM1, Biolog well: C11) was 1.82.

Turning to `O=C(O)C(O)C(O)C(=O)O` (configuration not stated) [m-Tartaric Acid], the “approximate change … (log10)” value (Biolog plate: PM1, Biolog well: E2) worked out at 1.04.

In the case of `OCC1OC(OC2C(CO)OC(O)C(O)C2O)C(O)C(O)C1O` [D-Cellobiose], the “approximate change … (log10)” value (Biolog plate: PM1, Biolog well: F11) is 1.2.

For `C[C@H](N)C(=O)NCC(=O)O` [L-Alanyl-Glycine], the “approximate change … (log10)” value (Biolog plate: PM1, Biolog well: G6) turned out to be 0.966.

With `CC(=O)CC(=O)O` [Acetoacetic Acid], the “approximate change … (log10)” value (Biolog plate: PM1, Biolog well: G7) is 0.172.

With `O=C(O)Cc1ccc(O)cc1` [p-Hydroxy Phenyl Acetic Acid], the “approximate change … (log10)” value (Biolog plate: PM1, Biolog well: H2) was -2.12.

`O=C(O)Cc1cccc(O)c1` [m-Hydroxy Phenyl Acetic Acid]: the “approximate change … (log10)” value (Biolog plate: PM1, Biolog well: H3) was -1.31.

As for `OCC1(O)OC[C@@H](O)[C@@H](O)[C@H]1O` (stereo partly drawn) [D-Psicose], the “approximate change … (log10)” value (Biolog plate: PM1, Biolog well: H5) is 1.35.

For the molecule `O=C[C@H](O)[C@H](O)[C@@H](O)CO` [L-Lyxose], the “approximate change … (log10)” value (Biolog plate: PM1, Biolog well: H6) was -0.987.

Take `NCCO` [2-Aminoethanol]: the “approximate change … (log10)” value (Biolog plate: PM1, Biolog well: H12) was 0.365.

As for `OC[C@H](O)C(O)[C@@H](O)CO` [L-Arabitol], the “approximate change … (log10)” value (Biolog plate: PM2, Biolog well: B7) amounted to 1.12.

With `OC[C@H]1O[C@@H](Oc2ccc(O)cc2)[C@H](O)[C@@H](O)[C@@H]1O` [Arbutin], under “Biolog plate: PM2, Biolog well: B8”, the “approximate change … (log10)” value was 1.29.

Consider `CO[C@H]1O[C@H](CO)[C@@H](O)[C@H](O)[C@@H]1O` [a-Methyl-D-Mannoside], for which the “approximate change … (log10)” value (Biolog plate: PM2, Biolog well: C10) came to 0.0215.

Take `OC[C@@H](O)[C@H](O)[C@@H](O)CO` [Xylitol]: the “approximate change … (log10)” value (Biolog plate: PM2, Biolog well: D8) came out at 1.01.

On to `O=C1O[C@H](CO)[C@@H](O)[C@H]1O` [D-Ribono-1,4-Lactone], for which, under “Biolog plate: PM2, Biolog well: F7”, the “approximate change … (log10)” value turned out to be 0.944.

For `O=C(O)[C@@H](O)[C@H](O)C(=O)O` [D-Tartaric Acid], the “approximate change … (log10)” value (Biolog plate: PM2, Biolog well: F11) was found to be 0.944.

Take `O=C(O)[C@H](O)[C@@H](O)C(=O)O` [L-Tartaric Acid]: the “approximate change … (log10)” value (Biolog plate: PM2, Biolog well: F12) worked out at 0.687.

As to `O=C(O)[C@@H]1C[C@@H](O)CN1` [Hydroxy-L-Proline], the “approximate change … (log10)” value (Biolog plate: PM2, Biolog well: G8) is 0.622.

On to `O=C(CO)CO` [Dihydroxy Acetone], for which the “approximate change … (log10)” value (Biolog plate: PM2, Biolog well: H9) is -4.4.

Take `CC(=O)C(C)O` (configuration not stated) [3-Hydroxy-2-Butanone]: the “approximate change … (log10)” value (Biolog plate: PM2, Biolog well: H12) is -0.15.

Take `N[C@@H](Cc1ccc(O)cc1)C(=O)O` [L-Tyrosine]: under “Biolog plate: PM3, Biolog well: C1”, the “approximate change … (log10)” value came out at 0.3.

With `NC(=O)C[C@@H](N)C(=O)O` [D-Asparagine], the “approximate change … (log10)” value (Biolog plate: PM3, Biolog well: C4) is 0.644.

Consider `NC(=O)NCCC[C@H](N)C(=O)O` [L-Citrulline], for which the “approximate change … (log10)” value (Biolog plate: PM3, Biolog well: C10) is 0.665.

Consider `CC(=O)N[C@@H](CCC(=O)O)C(=O)O` [N-Acetyl-L-Glutamic Acid], for which the “approximate change … (log10)” value (Biolog plate: PM3, Biolog well: D1) was 0.751.

`CCCCN` [N-Butylamine]: under “Biolog plate: PM3, Biolog well: D7”, the “approximate change … (log10)” value was -2.12.

Take `NCCc1ccccc1` [B-Phenylethyl-amine]: the “approximate change … (log10)” value (Biolog plate: PM3, Biolog well: E2) is -0.129.

For `O=c1cc[nH]c(=O)[nH]1` [Uracil], for the setting “Biolog plate: PM3, Biolog well: F10”, the “approximate change … (log10)” value was 1.14.

As to `Oc1nc(O)c2nc(O)[nH]c2n1`, the “approximate change … (log10)” value (Biolog plate: PM3, Biolog well: G3) is 1.14.

For `O=C1NC(=O)C(=O)C(=O)N1` [Alloxan], the “approximate change … (log10)” value (Biolog plate: PM3, Biolog well: G4) was -3.16.

As to `C[C@H](N)C(=O)NCC(=O)O`, the “approximate change … (log10)” value (Biolog plate: PM3, Biolog well: H4) is -0.322.

Turning to `C[C@H](N)C(=O)N[C@@H](Cc1cnc[nH]1)C(=O)O`, the “approximate change … (log10)” value (Biolog plate: PM3, Biolog well: H5) was -0.258.

On to `CSCC[C@H](N)C(=O)N[C@@H](C)C(=O)O`, for which the “approximate change … (log10)” value (Biolog plate: PM3, Biolog well: H12) was found to be 0.0214.

With `N[C@@H](CO)C(=O)O` [L-Serine], the “approximate change … (log10)” value came to 1.07 (Biolog plate: PM1, Biolog well: G3) and 0.107 (Biolog plate: PM3, Biolog well: B10).

On to `CC(=O)N[C@H]1C(O)O[C@H](CO)[C@H](O)[C@@H]1O` (stereo partly drawn) [N-Acetyl-D-Galactosamine], for which the “approximate change … (log10)” value by setting is: (Biolog plate: PM2, Biolog well: B1) 0.622; (Biolog plate: PM3, Biolog well: E12) -0.129.

Take `NC(=O)CC[C@H](N)C(=O)O` [L-Glutamine]: the “approximate change … (log10)” value (Biolog plate: PM1, Biolog well: E1) was 0.322 and the “approximate change … (log10)” value (Biolog plate: PM3, Biolog well: B1) is -0.0429.

On to `NC(=O)C[C@H](N)C(=O)O` [L-Asparagine], for which the “approximate change … (log10)” value turned out to be 0.944 (Biolog plate: PM1, Biolog well: D1) and 0.451 (Biolog plate: PM3, Biolog well: A9).

As to `NCCCCN` [Putrescine], the “approximate change … (log10)” value reads like this: (Biolog plate: PM2, Biolog well: H8) 0.322; (Biolog plate: PM3, Biolog well: D11) -0.3.

The values above are taken from the supplement of paper PMC11738630.
